# Measured values from PubChem BioAssay (Tox21).
# Inconclusive results are not listed. Calls of active or inactive are those of the source. Calls come from the whole dose curve.
# Assay: qHTS assay to identify small molecule agonists or antagonists of the thyroid stimulating hormone receptor (TSHR) signaling pathway - wild type cell line counter screen (AID 1259384)
# Settings: HEK293 wild type, cAMP HTRF counter-screen, hits give high values; series mostly up to 92.4 µM; cAMP activity change: at the top concentration
# Source text: U.S. Tox21 Program National Center for Advancing Translational Sciences [NCATS] NIH Chemical Genomics Center [NCGC] U.S. Environmental Protection Agency [EPA] National Institutes of Environmental Health Sciences [NIEHS] National Toxicology Program [NTP] U.S. Food and Drug Administration [FDA] Tox21 Assay Overview: TSHR is the receptor for thyrotropin (thyroid stimulating hormone or TSH), a member of the glycoprotein hormone family. TSH is released by the anterior pituitary gland and is the main regulator of thyroid gland growth and development. Upon binding circulating thyrotropin, a G-protein signal cascade activates adenylyl cyclase and […] cAMP concentration is increased. cAMP is a key second messenger involved extensively in cellular signal transduction pathways associated with the majority of G-protein coupled receptors (GPCRs). The activation of these GPCRs by neurotransmitters, lipids, nucleotides, peptides and hormones results in the activation or the inhibition of plasma membrane-bound adenylate cyclase through heterotrimeric G-proteins. A cell-based TSHR-Hek293 assay can be used to identify TSHR agonists. To eliminate the false positive compounds identified from screening a cell-based TSHR-Hek293 cell line, cAMP assay in a wild type Hek293 cells was used as a counter screening.
# Tox21 Assay Protocol Summary: Hek293 cells (wild type) were dispensed at 800 cells/4 uL/well in 1536-well white plates using a Multidrop dispenser. After the assay plates were incubated at a 37 C/5% CO2 incubator for 18 hrs, 23 nL of compounds dissolved in DMSO, positive controls or DMSO only was transferred to the assay plate by a pin tool, followed by 1 ul medium containing Ro20-1724. After 30 min of incubation at room temperature, 2.5 ul/well of cAMP-d2 and 2.5 ul/well of anti-cAMP-cryptate were added respectively into the assay plates using a Flying Reagent Dispenser. The plates were incubated at room temperature for 1 hr. The fluorescence intensity in the plates was measured using an Envision plate reader. Each test compound was measured at 15 concentrations and in triplicates.
# % is set by controls: 0 for no effect and ±100 for the full control effect.
row,SMILES,cAMP activity change
1,CCOC(=O)COc1ccc2c(c1)CC(NCC(O)c1cccc(Cl)c1)CC2 (stereo not given),0.711% (inactive)
2,O=C(O)c1cccc(Cl)c1Cl,3.8% (inactive)
3,C1CSCCS1,2.54% (inactive)
4,C/C(=N\O)[C@@H](C)NCC(C)(C)CN[C@H](C)/C(C)=N/O,0.59% [at 42.5 µM] (inactive)
5,CC1(C)O[C@@H]2C[C@H]3[C@@H]4CCC5=CC(=O)CC[C@]5(C)[C@@]4(F)[C@@H](O)C[C@]3(C)[C@]2(C(=O)CCl)O1,-4.15% [at 42.5 µM] (inactive)
6,CC(=O)Oc1cc(C(C)C)c(OCCN(C)C)cc1C,-4.84% [at 42.5 µM] (inactive)
7,CNCCC(Oc1ccccc1OC)c1ccccc1 (stereo not given),5.01% [at 42.5 µM] (inactive)
8,CN1CCN(c2c(F)cc3c(=O)c(C(=O)O)cn(CCF)c3c2F)CC1,0.681% [at 42.5 µM] (inactive)
9,COc1ccc(Nc2ccc(OC)cc2)cc1,-8.99% (inactive)
10,O=C(CCCl)NCc1ccccc1,-6.01% [at 42.5 µM] (inactive)
11,CC1=C2[C@H](/C=C(\C)C(=O)O)CC[C@@H](C)[C@H]2CC1,3.97% (inactive)
12,NC(Cc1ccc(F)cc1)C(=O)O (stereo not given),-1.15% [at 8.39 µM] (inactive)
13,COc1ccccc1OCC(O)COC(N)=O (stereo not given),-0.0039% [at 42.5 µM] (inactive)
14,O=C1CCCCC1C1CCCCC1 (stereo not given),-7.56% (inactive)
15,CCCCCCn1c(=O)c2c(ncn2C)n(C)c1=O,-3.52% [at 42.5 µM] (inactive)
16,CC(C)O,-2.03% (inactive)
17,Nc1cccc(S(=O)(=O)O)c1,-0.136% (inactive)
18,CN(C)C(=O)NC1(c2ccccc2)CCN(CCC[C@]2(c3ccc(Cl)c(Cl)c3)CCCN(C(=O)c3ccccc3)C2)CC1,-1.66% [at 18.9 µM] (inactive)
19,Oc1ccccc1F,0.805% (inactive)
20,Cc1ccc(C(C)C)cc1O,2.5% (inactive)

row,SMILES,cAMP activity change
1,CC[C@H]1CC[C@H](NCc2cc3c(cc2OC)[C@H]2C[C@H]2C(=O)N3C)[C@H](c2ccccc2)N1,-2.17% (inactive)
2,CC(=O)O[C@H]1CC[C@@]2(C)C(=CC[C@@H]3[C@@H]2CC[C@]2(C)C(C(C)=O)=CC[C@@H]32)C1,0.173% [at 42.5 µM] (inactive)
3,O=[N+]([O-])c1nccn1CO[C@@H](CO)[C@H](O)CO,0.921% [at 42.5 µM] (inactive)
4,CC(C)C(=O)OCC(C)(C)C(O)C(C)C (stereo not given),0% (inactive)
5,COC(=O)N[C@H](C(=O)N[C@@H](Cc1ccccc1)[C@@H](O)CN(Cc1ccc(-c2ccccn2)cc1)NC(=O)[C@@H](NC(=O)OC)C(C)(C)C)C(C)(C)C,-2.68% [at 42.5 µM] (inactive)
6,CC(CNC1CCCCC1)OC(=O)c1ccccc1 (stereo not given),2.68% [at 42.5 µM] (inactive)
7,Cc1ccc(C)c(N)c1,-5.41% (inactive)
8,CN1CCN(c2c(F)cc3c(=O)c(C(=O)O)cn4c3c2SCC4)CC1,5.09% [at 42.5 µM] (inactive)
9,CC(=O)OC1C2(C)CCC(C2)C1(C)C (stereo not given),1.11% (inactive)
10,C1CCOC1,0.243% (inactive)
11,COc1cc(N)c(Cl)cc1C(=O)NC1CCN(Cc2ccccc2)CC1,0.71% [at 42.5 µM] (inactive)
12,OCc1ccccc1O,-6.71% [at 42.5 µM] (inactive)
13,Cc1c(N)cccc1N,-7.47% (inactive)
14,CCOc1ccc(OCC)c(Cl)c1,1.62% (inactive)
15,CCCC1CCC(=O)O1 (stereo not given),-0.376% (inactive)
16,CC/C=C\CCOC(=O)CCCCC,-0.0944% (inactive)
17,FC(F)(F)C(F)(F)C(F)(F)C(F)(F)C(F)(F)C(F)(F)C(F)(F)C(F)(F)Br,-7.16% [at 42.5 µM] (inactive)
18,CC1=C(O)C(=O)OC1C (stereo not given),1.75% (inactive)
19,CN1CCN(N)CC1,1.18% [at 42.5 µM] (inactive)
20,CCCS(=O)c1ccc2nc(NC(=O)OC)[nH]c2c1 (stereo not given),-1.85% [at 42.5 µM] (inactive)
